# This is a sample that favours compounds with a hit; in the whole collection about 2.9% have one here.
# DRD3 agonist – activates the human D3 dopamine receptor; max activation, %; P35462; AID 652048; D3R DiscoveRx beta-arrestin cells, luminescence, 90 min; actives 0.58% (n = 410,000); in the data active means max activation above about 30%
# Target sequence (P35462 whole entry, looked up): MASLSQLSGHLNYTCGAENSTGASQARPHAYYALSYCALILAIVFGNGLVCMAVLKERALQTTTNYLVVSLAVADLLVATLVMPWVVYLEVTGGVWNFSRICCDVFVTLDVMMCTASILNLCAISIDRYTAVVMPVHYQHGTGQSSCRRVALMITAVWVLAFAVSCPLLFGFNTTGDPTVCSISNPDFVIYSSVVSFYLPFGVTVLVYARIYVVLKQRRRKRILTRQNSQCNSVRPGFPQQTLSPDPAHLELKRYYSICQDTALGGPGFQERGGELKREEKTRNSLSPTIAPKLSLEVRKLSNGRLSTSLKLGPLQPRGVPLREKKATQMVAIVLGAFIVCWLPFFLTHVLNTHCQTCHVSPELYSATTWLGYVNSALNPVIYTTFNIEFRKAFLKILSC
#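 Cells at 1500/well, incubated overnight, then treated with pinned compounds (dopamine as control) for 90 min at 37 degrees C. DiscoveRx reagent added for 30 - 60 minutes at room temperature; luminescence read.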
# DRD3 antagonist – D3 dopamine receptor (human) antagonism; AID 652054; actives 2.5% (n = 360,000); max response, negative = inhibition, %; D3R cells, DiscoveRx beta-arrestin luminescence, antagonist mode; stronger effect = lower value; in the data active means max response below about -50%; inconclusive means no clear call, values can overlap the other calls
#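 Cells expressing the human receptor were seeded at 1500 cells/well, incubated overnight at 37 degrees C in 5% CO2, then exposed to library compounds with dopamine controls for 90 minutes at 37 degrees C before luminescent detection.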
# B2AR arrestin – beta2AR (human) beta-arrestin recruitment activity; P07550; beta-arrestin recruitment to beta2AR, cell-based reporter; Potency, µM (doses to about 46.1 µM), most hits filed as activators; actives 0.02% (n = 330,000); AID 492947; active means well fitted activation curve with a large enough effect; inconclusive means small, poorly fitted or top-dose-only effect; further: nearly all actives have a fitted effect of over 65% in size
# TSHR antag – blocks TSH signaling through the human TSH receptor; activity change, negative = inhibition, % at 11.5 µM; P16473; TSHR-expressing cells, TSH-stimulated cAMP HTRF, 2 h; stronger effect = lower value; AID 504810; actives 0.2% (n = 330,000);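 active means activity change below a set negative limit, meaning inhibition stronger than a set level, cut at about -70% in these data; inconclusive means activity change between two set negative limits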
#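 Cell-based HTRF cAMP assay; TSHR cells + compound, TSH EC80 (4nM final), 2 h, 37 deg C. Lysis with anti-cAMP cryptate and cAMP-d2, 30 min RT, read 665/620 nm.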
# Hits are given with their value; . = inactive; ? = inconclusive; / = no result given; ! = not active in a repeat.
SMILES,DRD3 agonist,DRD3 antagonist,B2AR arrestin,TSHR antag
Cc1ccc(C(=O)NC2CC3CCCC(C2)N3Cc2ccccc2)cc1 (stereo not given),.,-80,.,.
CC1Sc2ccc(C#N)cc2N(Cc2cccc(C(F)(F)F)c2)C1=O (stereo not given),.,-51,/,/
Cc1cc(OCC(O)CN2CCc3ccccc3C2)cc(C(C)C)c1 (stereo not given),.,-68.1,.,.
COc1ccccc1N1CCN(CCCCOc2ccc(C)cc2C)CC1,.,-86.4,.,.
CC(=O)c1ccc(NC(=O)c2cc3c(=O)oc4ccc(C)cc4c3s2)cc1,.,/,/,/
NC[C@@H]1O[C@H](C23CC4CC(CC(C4)C2)C3)Cc2c1ccc(O)c2O,88,.,/,.
O=c1nc(-c2ccccc2)c2cc(SC(F)F)ccc2[nH]1,36,.,.,.
CCC(C)(C)NC(=O)C1CCC(CNS(=O)(=O)c2ccc3c(c2)CC(C)N3C(C)=O)CC1 (stereo not given),.,/,/,/
Cc1ccc(Nc2cc(C)nn2-c2nc(C)cc(=O)[nH]2)cc1,.,-67,.,.
CCOC(=O)C1(C)/C(=N/Nc2cccc(Cl)c2)C(=O)C(=O)N1c1ccccc1 (stereo not given),.,-75.0,.,.
O=C(CN1C(=O)COc2ccc(Cl)cc21)Nc1cccc(C(=O)O)c1,.,/,/,/
CCOC(=O)/C(C#N)=C/Nc1ccccc1OC,.,.,.,.
ClCC(CNCc1ccccc1)c1ccccc1 (stereo not given),.,-55.4,/,/
Cc1ccc(-c2csc3n[nH]c(=S)n23)cc1,.,-100,.,.
COc1ccc(OC)c(NC(=O)c2nc(S(=O)(=O)Cc3ccc(F)cc3)ncc2Cl)c1,.,/,/,/
CCOC(=O)N1CCN(C2CC(=O)N(c3ccc(Oc4ccccc4)cc3)C2=O)CC1 (stereo not given),53,.,.,.
O=C(NCc1ccccc1Cl)C(=O)NCC(c1ccc2c(c1)OCO2)N1CCOCC1 (stereo not given),.,/,/,/
O=[N+]([O-])c1c(Nc2ccccc2O)ccc2nonc12,.,.,.,.
CC(NC(=O)C1CCCN(S(=O)(=O)c2cccc3nonc23)C1)c1ccccc1 (stereo not given),.,-61,.,.
CSc1ccc(CCNC(=O)c2cc(C)nc3c2c(C)nn3-c2ccccc2)cc1,.,/,/,/
COc1ccc(-c2c(C(=O)c3ccccc3)[nH]c(N)c2C(=O)c2ccccc2)cc1OC,.,-67,/,/
CCc1nc2ccc(C(=O)Nc3ccc(OC)c(OC)c3)cn2c1N(C)CCC(C)C,.,.,/,/
Cc1ccc2c(c1)nnn2C1CCN(CC(=O)N2c3ccccc3CC2C)CC1 (stereo not given),.,-70,.,.
Nc1ccc(C23CC4CC(CC(O)(C4)C2)C3)cc1,.,-50.3,.,.
CN(CC(=O)N1CCN(Cc2ccccc2)CC1)S(=O)(=O)c1ccc(F)cc1,.,-59,.,.
SMILES,DRD3 agonist,DRD3 antagonist,B2AR arrestin,TSHR antag
COc1cccc(CNC(=O)CCn2cccn2)c1,.,/,/,/
COc1ccc(NC(=O)c2cc([N+](=O)[O-])ccc2NC(=O)CNCc2ccccn2)c(OC)c1,.,.,.,.
CCCCCCCOC(=O)c1ccc(OC(=O)c2cccnc2)cc1,.,.,.,.
COc1ccc(/C=C/C(=O)c2ccc3c(c2)OCCO3)cc1[N+](=O)[O-],.,-51.1,.,.
c1ccc(-c2nc(NCc3ccco3)c3ccccc3n2)nc1,.,-56.4,.,.
CCN1C(=O)/C(=C2\C=Cc3ccccc3N2CC)SC1=S,.,-91,.,.
O=C(COc1ccc2ccccc2c1CN1CCOCC1)N1CCc2ccccc21,.,-69,.,.
CCC(=O)Nc1ccccc1-c1nc2ccccc2n(C(C)C(=O)Nc2cccc(Cl)c2C)c1=O (stereo not given),.,/,/,/
CCOC(=O)c1c(-c2ccccc2)csc1NC(=O)c1ccc(N2C(=O)CCC2=O)cc1,57,.,.,.
Cc1cccc(CN2C(=O)c3ccccc3Sc3ccc(C(=O)NCCN4CCOCC4)cc32)c1,.,.,.,.
Cc1cc2c(cc1C)N[C@]1(C[C@H]3CCCC(=O)N4CC[C@@H](C1)[C@@H]34)C(=NC(C)(C)CC(C)(C)C)N2,.,.,/,/
COc1ccccc1CNC(=O)CCC1N=C2c3ccccc3N=C(SCc3ccc(C)cc3C)N2C1=O (stereo not given),.,/,/,/
O=Cc1cn(CC(=O)N2CCCc3ccccc32)c2ccccc12,.,-56,.,.
CC(=O)Nc1ccc(NC(=O)CCc2nc3cccnc3n2Cc2cccs2)cc1,.,/,/,/
CCOc1cccc(-c2nnc3sc(COc4ccc(C)cc4)nn23)c1,.,.,.,.
O=C(c1ccc(F)cc1)C1CCN(Cc2ccc(F)cc2)CC1,.,-87.8,.,.
O=C(CCN1CCN(c2ccccc2F)CC1)Nc1ccc(F)cc1,.,-73,.,.
S=c1[nH]nc(-c2ccco2)n1/N=C/C=C/c1ccccc1,.,-64,.,.
